Reference: the supplement of paper PMC3545927
The list shows a part of the results. How many sequences the whole screen found active is unknown.

B1: HC923 (peptide)
chain: CACAWYELTPAGNASASA
B2: FS-1754 (peptide)
chain: CARMVRSVKVAGNASASA
B3: FS-1703 (peptide)
chain: CARFRRGARSAGNASASA
B4: FS-2396 (peptide)
chain: CARMTRSVDNAGNASASA
B5: HC2234 (peptide)
chain: CAEVVTSTKVAGNASASA
B6: FS-2837 (peptide)
chain: CARTTRSVVHAGNASASA
B7: FS-1695 (peptide)
chain: CARELRNVGVAGNASASA
B8: FS-1704 (peptide)
chain: CARFRRGLDNAGNASASA
B9: HC1695 (peptide)
chain: CAMHECSQHLAGNASASA
B10: HC772 (peptide)
chain: CAFQVAHLHAAGNASASA
B11: HC2206 (peptide)
chain: CAEVVTSMWVAGNASASA
B12: HC1268 (peptide)
chain: CACTANHDSPAGNASASA
B13: HC1433 (peptide)
chain: CADLLEDNVTAGNASASA
B14: HC244 (peptide)
chain: CAGNLPGCSFAGNASASA
B15: FS-684 (peptide)
chain: CALPFRSKRQAGNASASA
B16: FS-1505 (peptide)
chain: CAYSALHKRQAGNASASA
B17: FS-1761 (peptide)
chain: CARPKRKGKCAGNASASA
B18: FS-2399 (peptide)
chain: CARPKRSHHCAGNASASA
B19: HC1780 (peptide)
chain: CAMEECSQHCAGNASASA
B20: FS-1068 (peptide)
chain: CARPKRSKRQAGNASASA
B21: FS-1023 (peptide)
chain: CALHKREKRQAGNASASA
B22: HC584 (peptide)
chain: CAQYFLTRVEAGNASASA
B23: HC937 (peptide)
chain: CADHLEFWEGAGNASASA
B24: HC2318 (peptide)
chain: CATVPCHRPSAGNASASA
B25: HC1336 (peptide)
chain: CASFGSSSTSAGNASASA
B26: HC407 (peptide)
chain: CAPCGIVPAKAGNASASA
B27: HC1824 (peptide)
chain: CAITPCSGSWAGNASASA
B28: FS-3017 (peptide)
chain: CARPKRRKPRAGNASASA

Target: furin, P09958
Sequence (P09958 whole entry): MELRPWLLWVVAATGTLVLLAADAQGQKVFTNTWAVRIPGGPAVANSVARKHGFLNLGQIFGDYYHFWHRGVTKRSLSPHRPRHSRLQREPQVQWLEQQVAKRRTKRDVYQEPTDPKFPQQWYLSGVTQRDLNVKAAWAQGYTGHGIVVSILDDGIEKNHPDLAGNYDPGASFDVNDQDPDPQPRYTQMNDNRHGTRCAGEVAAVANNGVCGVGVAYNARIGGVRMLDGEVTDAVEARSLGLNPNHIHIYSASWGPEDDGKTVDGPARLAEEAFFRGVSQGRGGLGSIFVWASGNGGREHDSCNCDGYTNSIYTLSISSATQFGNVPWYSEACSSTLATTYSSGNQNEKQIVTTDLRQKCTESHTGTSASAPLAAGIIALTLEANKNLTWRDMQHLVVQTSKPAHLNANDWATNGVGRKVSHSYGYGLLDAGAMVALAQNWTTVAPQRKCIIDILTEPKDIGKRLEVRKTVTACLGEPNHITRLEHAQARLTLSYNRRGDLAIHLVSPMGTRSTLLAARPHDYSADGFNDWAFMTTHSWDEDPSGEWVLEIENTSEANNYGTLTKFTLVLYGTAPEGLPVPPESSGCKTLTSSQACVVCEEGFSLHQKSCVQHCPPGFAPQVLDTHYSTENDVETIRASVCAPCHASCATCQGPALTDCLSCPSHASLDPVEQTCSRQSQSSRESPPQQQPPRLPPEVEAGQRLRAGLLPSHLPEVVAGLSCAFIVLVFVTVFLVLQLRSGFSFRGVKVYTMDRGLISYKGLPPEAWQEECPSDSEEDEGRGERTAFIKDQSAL
Test: furin cleavage Z-score vs untreated control; higher = more cleavage, active = 3.5 or more, inactive = 1 or less, 8 variable residues between constant flanks
In short: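 Magnetic beads held 8-mer peptides by the N-terminus, each fused to a cDNA oligonucleotide, and purified furin was added for 7.5, 15 or 30 min. Released DNA was sequenced after PCR adapter tagging. The cleavage Z-score is the log count relative to furin-free reactions, lowess-adjusted and divided by median absolute deviation.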
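Also: purified furin at 1:10 enzyme:substrate in 50 mM HEPES pH 7.5.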

| Sequence | furin cleavage Z-score (7.5 min) | furin cleavage Z-score (15 min) | furin cleavage Z-score (30 min) |
| --- | --- | --- | --- |
| B1 | -0.0785 (inactive) | 0.676 (inactive) | -1.48 (inactive) |
| B2 | 3.01 | 4.69 (active) | 6.85 (active) |
| B3 | 10.1 (active) | 10.3 (active) | 8.23 (active) |
| B4 | 10.7 (active) | 10.3 (active) | 7.86 (active) |
| B5 | 0.581 (inactive) | 0.63 (inactive) | -0.359 (inactive) |
| B6 | -0.34 (inactive) | 0.171 (inactive) | 0.71 (inactive) |
| B7 | -1.56 (inactive) | 0.756 (inactive) | -0.781 (inactive) |
| B8 | 10.1 (active) | 8.75 (active) | 7.17 (active) |
| B9 | 0.819 (inactive) | 2.72 | 1.59 |
| B10 | -0.105 (inactive) | -0.994 (inactive) | -1.62 (inactive) |
| B11 | 0.942 (inactive) | -0.688 (inactive) | -0.185 (inactive) |
| B12 | -0.651 (inactive) | -0.843 (inactive) | -2.03 (inactive) |
| B13 | 0.275 (inactive) | -2.11 (inactive) | -1.66 (inactive) |
| B14 | -0.0639 (inactive) | 0.93 (inactive) | -0.123 (inactive) |
| B15 | 9.98 (active) | 10.9 (active) | 7.98 (active) |
| B16 | 1.15 | -1.98 (inactive) | 1.13 |
| B17 | 0.0893 (inactive) | 0.774 (inactive) | 1.28 |
| B18 | 4.25 (active) | 6.93 (active) | 6.58 (active) |
| B19 | 1.81 | -0.183 (inactive) | 1.82 |
| B20 | 12.3 (active) | 11.8 (active) | 9.11 (active) |
| B21 | 13.9 (active) | 12.1 (active) | 10.2 (active) |
| B22 | -0.544 (inactive) | -0.576 (inactive) | 0.581 (inactive) |
| B23 | 0.211 (inactive) | -1.35 (inactive) | 0.811 (inactive) |
| B24 | -1.23 (inactive) | 0.611 (inactive) | 0.585 (inactive) |
| B25 | -0.845 (inactive) | -1.34 (inactive) | 0.561 (inactive) |
| B26 | 0.926 (inactive) | 0.441 (inactive) | 0.898 (inactive) |
| B27 | -0.759 (inactive) | -0.739 (inactive) | -0.66 (inactive) |
| B28 | 6.7 (active) | 9.47 (active) | 8.98 (active) |
